An excerpt weighted towards active compounds, which were near 2.5% of everything screened.
F508del corr: CFTR F508del correction in bronchial cells. hit rate 0.36% among 350,000. activity (quench increase), % at 7.58 µM. CFBE cells, YFP halide quenching; stimulated with forskolin plus potentiator P3; % fluorescence drop versus neutral controls;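 active means mean added fluorescence quench of at least 8% versus neutral control, with both replicates also reaching 8%; inconclusive means only one of the mean or replicate conditions met; inactive means mean below 8% and not both replicates reaching 8%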;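 further: cells transiently co-express mutant CFTR-F508del with the halide-sensitive YFP; corrector assay measuring rescue of mutant channel to the surface after 24 h compound exposure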
GAA850 FXN act: activators of GAA850 frataxin (FXN) promoter; HEK293 lucGAA850 FXN promoter luciferase reporter, 24 h; percent of 10 µM SAHA response; activation, % at 6 µM; hit rate 0.56% among 360,000;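 active means activation above the average of all compounds screened plus 3 SD, cutoff fixed separately per campaign, cut at about 7.5% in these data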;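 further: 0% = DMSO wells and 100% = 10 µM SAHA wells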
PAX8 reporter: PAX8 transcriptional activity inhibition; RMG-I TPO-luciferase reporter, SteadyGlo, 24 h; inhibition, % at 12.6 µM; hit rate 1.2% among 360,000;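 active means mean replicate inhibition at least 60% with every replicate also reaching 60%; inconclusive means only one of the two criteria is met; inactive means mean below 60% and not all replicates reaching 60%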;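 further: luciferase light reporting Pax8 driven TPO promoter activity; plate controls were median of neutral control wells for no effect and mitoxantrone controls for full effect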
Env fusion inh: HIV envelope-mediated fusion inhibition; HeLa-JRFL Env/CEM21 cell fusion, luciferase; inhibition, % at 12.3 µM; hit rate 1.1% among 360,000; AID 651610;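 active means mean replicate inhibition score of at least 50 and every replicate individually at or above 50; inconclusive means only one of the two criteria met; inactive means mean below 50 and not all replicates reaching 50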;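 further: 0% = plate neutral controls and 100% = maraviroc near 300 nM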
EWS-Fli block: inhibitors of EWS/Fli oncoprotein transcriptional activity | inhibition, % at 12.6 µM | hit rate 0.67% among 350,000 | A673 NR0B1-luciferase reporter, viability-normalised;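 active means mean inhibition of at least 50% after viability correction, with every replicate also passing that limit; inconclusive means mean reaches 50% but only one of two replicates passes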;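 further: firefly luciferase signal divided by Alamar Blue viability fluorescence both relative to DMSO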
Starred values were filed as active, the others as inactive; u = inconclusive; x = no result given; ! = not confirmed by another sample; [ ] = dose if it differs, or a comment.

SMILES	F508del corr	GAA850 FXN act	PAX8 reporter	Env fusion inh	EWS-Fli block
Cc1cccc2c1NC(=O)/C2=C\C(=O)c1cccs1	x	2.7	x	-86.4	x
C[C@H](CO)N1C[C@H](C)[C@@H](CN(C)Cc2ccc(Cl)c(Cl)c2)Oc2ccc(NC(=O)C3CC3)cc2CC1=O	5.3	x	28.5	0.8[16.7 µM]	x
O=C(CCCN1C(=O)/C(=C/c2ccccc2Cl)SC1=S)N1CCCC1	0.3	-3.9	-4.5	3.8	3.4
Cc1ccccc1C(=O)N1CCN(c2ccc(NC(=O)c3cccnc3)cc2)CC1	0.5	-3.3	-0.5	24.8	2.2
O=C(C[C@H]1C=C[C@@H](NS(=O)(=O)c2cccc(F)c2)[C@@H](CO)O1)N1CCCCC1	-0.2	x	-12.0	8.0[16.7 µM]	1.6
CCC(C)NC(=O)C1CCCN(C(=O)Nc2ccc(F)cc2)C1 (stereo not drawn)	x	0.9	x	56.7*	x
COCC#Cc1ccc2c(c1)O[C@H](CN(C)C(=O)C1CCC1)[C@H](C)CN([C@@H](C)CO)S2(=O)=O	-2.0	x	x	7.3[16.7 µM]	3.3
Cc1cccc(-c2ccc(C3[C@@H]4CN(C(=O)Nc5ccc(F)cc5)C[C@H]3N4)cc2)c1 (stereo partly drawn)	-3.7	x	94.8*!	x	-6.1
COc1ccc(CNCC(O)(c2ccc(Cl)cc2)c2ccc(Cl)cc2)cc1OC	x	-8.5	x	63.0*	x
C[C@H](CO)N1C[C@H](C)[C@@H](CN(C)S(C)(=O)=O)Oc2ccc(NS(=O)(=O)c3ccc(F)cc3)cc2C1=O	-0.1	x	x	7.7[16.7 µM]	-4.0
Cc1ccc(C(=O)NCc2ccccn2)cc1S(=O)(=O)N1CCCCC1	-0.6	-1.0	5.8	90.2*	-3.4
C=CCC[C@H](Cc1ccc(F)cc1)C(=O)OC[C@@H](NC(=O)[C@@H](CC=C)CC(=O)N[C@@H](CO)Cc1ccccc1)C(C)(C)C	0.5	-3.5	108.0*	13.5	10.9
COc1ccccc1N(CC(=O)NCc1ccco1)S(=O)(=O)c1ccc(C)cc1	0.0	-0.3	11.0	10.8	-0.5
C[C@H](CO)N1C[C@H](C)[C@@H](CN(C)Cc2ccc(-c3ccccc3)cc2)Oc2ccc(NS(=O)(=O)c3ccc(F)cc3)cc2CC1=O	3.7	x	75.6*	-36.8[16.7 µM]	11.8
C[C@H](CO)N1C[C@H](C)[C@@H](CN(C)S(=O)(=O)c2ccc(Cl)cc2)Oc2ccc(NC(=O)CCCCCC(=O)Nc3ccccc3N)cc2CC1=O	-2.7	x	13.9	23.6[16.7 µM]	6.4
CCOc1cc(-c2c(C#N)c(=O)[nH]c3c2c(C)nn3-c2ccc(F)cc2)ccc1O	x	-0.7	x	56.8*	x
Cc1ccc(-c2cnc3c(Cl)c(C)nn3c2)cc1	7.1	2.2	-78.2	-270.0	53.0*
Cc1noc(C)c1NC(=O)Nc1ccc2c(c1)CC(=O)N([C@@H](C)CO)C[C@H](C)[C@@H](CN(C)Cc1ccc(C(=O)Nc3ccccc3N)cc1)O2	-1.2	x	6.8	x	x
S=c1sc2c(Cl)ncnc2n1-c1ccccc1	-5.2	2.9	93.3*	-58.1	74.2*
C[C@H]1c2cccc(O)c2C(O)=C2C(=O)[C@]3(O)C(O)=C(C(N)=O)C(=O)[C@@H](N(C)C)[C@@H]3[C@@H](O)[C@@H]21	x	18.8*	x	x	x
CC1(C)N=C(N)N=C(N)N1c1ccc(Oc2ccc(Cl)cc2)c(Cl)c1	-1.7	-3.4	60.3*	27.9	47.6
COc1cc(-c2nc3oc4ccccc4c(=O)c3c(=O)n2Cc2ccco2)cc(OC)c1OC	x	-3.0	31.1	92.3*	x
CCCn1c(Nc2nc3ccccc3n2C)nc2ccccc21	x	-0.6	x	140.2*	x
CS(=O)(=O)Nc1ccc2c(c1)[C@H]1C[C@@H](CC(=O)N3CCCCC3)O[C@@H](CO)[C@H]1O2	-1.3	x	-5.7	x	-4.4
CC1(C)Cc2c(sc(NC(=O)c3ccc(S(=O)(=O)N4CCCCCC4)cc3)c2C#N)C(C)(C)N1	-0.1	1.4	7.4	62.9*	0.3
SMILES	F508del corr	GAA850 FXN act	PAX8 reporter	Env fusion inh	EWS-Fli block
Nc1nc2c3ccccc3nc(Cc3ccccc3)n2n1	x	3.2	x	0.7	x
N#C/C(=C\c1ccccc1[N+](=O)[O-])C(=O)NCc1ccccc1	3.0	1.0	2.7	-4.5	-4.9
CCCCCCCCCCCCCCCC(=O)OCC1OC(n2ccc(N)nc2=O)C(O)C1O (stereo not drawn)	-0.8	-0.3	13.4	75.2*	37.6
COc1ccc(/C=N/NC(=O)C(=O)N2CCN(c3ccccc3OC)CC2)cc1	x	8.4*	x	-1.7	x
O=C(C1CC1)N1C[C@@H]2N[C@H](C1)C2c1ccc(-c2ccccc2F)cc1 (stereo partly drawn)	-0.5	x	87.2*!	x	11.1
Cn1cnc([N+](=O)[O-])c1Sc1nc(N)nc2c1ncn2C1CC(O)C(CO)O1 (stereo not drawn)	-0.2	-0.6	74.1*	u	32.6
Cc1nnc(N/N=C/c2ccccc2C(F)(F)F)n1N	0.2	-1.4	84.8*	7.3	-6.4
COc1ccc(CN(C)C[C@H]2OCCCC[C@@H](C)Oc3ccc(NC(=O)Nc4cccc5ccccc45)cc3C(=O)N([C@@H](C)CO)C[C@H]2C)cc1	-1.0	x	10.2	-4.4[16.7 µM]	u
COc1ccc(C(=O)/C(C#N)=N/Nc2ccc([N+](=O)[O-])cc2)cc1	1.0	-3.2	89.7*	14.6	10.5
Cc1nnc(N/N=C/c2cccc(C(F)(F)F)c2)n1N	-2.2	-1.7	108.1*	0.4	-1.6
O=C(Nc1ccc(F)cc1)N1CCCCN2[C@H](CO)[C@@H](c3ccc(C4=CCCCC4)cc3)[C@H]2C1	0.1	x	73.6*	x	u
COc1cc(/C=C2/CCC/C(=C\c3cc(O)c(OC)c(Cl)c3)C2=O)cc(Cl)c1O	x	-3.7	80.9*	27.4	x
N#C[C@@H]1[C@@H](c2ccc(C#Cc3ccc(F)cc3)cc2)[C@H](CO)N1C(=O)C1CCCC1	1.7	x	34.1	-3.5[16.7 µM]	4.8
CCCn1cc(SCC(=O)NCc2ccc3c(c2)OCO3)c2ccccc21	5.5	-2.1	-1.6	-36.3	-0.7
C[C@@H]1CCCCO[C@H](CN(C)Cc2ccc(C(=O)O)cc2)[C@H](C)CN([C@@H](C)CO)C(=O)c2cc(NC(=O)NC3CCCCC3)ccc2O1	1.4	x	-9.1	11.6[16.7 µM]	-0.4
O=C(C1CCCCC1)N1CC(=O)N2[C@H](CO)[C@@H](c3ccc(C#CCc4ccccc4)cc3)[C@H]2C1	-3.9	x	x	x	x
COc1ccccc1OCC(O)CN1C(=O)NC(C)(C)C1=O (stereo not drawn)	9.4*	1.4	-4.9	1.3	-8.6
Cc1ccc(-n2ncc3c(=O)n(CC(=O)N4CCN(C(=O)c5ccco5)CC4)cnc32)cc1	-0.2	1.9	73.0*	x	1.2
Cn1cccc1/C=C1\Cc2ccccc2C1=O	-0.6	5.8	-106.5	-94.9	-82.3
